The record followed here is PubChem BioAssay (Tox21).

Where “and” joins values, the source holds several entries; their conditions need not be identical. Equal entries are not always repeated. A number with no mark means an inactive call. Inconclusive results are not listed. Calls of active or inactive are those of the source. Unless noted, the call rests on the fitted dose curve; in most records, active means well fitted curve in the direction sought with a large enough effect in the repeat runs; inconclusive means weak or mixed curves; inactive means no such curve, though single readings can be large; an effect the other way counts as inactive or inconclusive.

Test [1] is described as follows: Caspase-3/7 induction in CHO-K1 cells by small molecules, qHTS cell viability counter screen (AID 1346979). Further: nearly all actives have a fitted effect of over 35% in size. Further: potency means the concentration at half of the fitted maximal effect. In a few lines: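 CellTiter-Fluor viability check, qHTS format: wild-type CHO-K1, 16hr compound treatment, 1hr reagent incubation, fluorescence read.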
Test [2] in a line: Caspase-3/7 induction in CHO-K1 cells by small molecules, qHTS assay (AID 1346980). Further: nearly all actives have a fitted effect of over 15% in size. Further: potency means the concentration at half of the fitted maximal effect. An outline of the steps: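 Wild-type cells were seeded at 1,500 per well and settled 5 hr at 37 C, 5% CO2, then exposed to DMSO-dissolved compounds for 17 hr. Caspase-Glo 3/7 reagent was added, and luminescence was read after 30min at room temperature.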
The nature of test [3]: Caspase-3/7 induction in HepG2 cells by small molecules, qHTS cell viability counter screen (AID 1346981). Further: nearly all actives have a fitted effect of over 30% in size. Further: potency means the concentration at half of the fitted maximal effect. An outline of the steps: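 HepG2, WT, 2,000 cells/well; 5 hr pre-incubation 37 C/5% CO2; compound pin-transferred from DMSO; 16 hr exposure; CellTiter-Fluor, 1 hr; fluorescence read.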
(Quantitative high-throughput screening tests each substance at several concentrations.)

For test [4], the target named is Nuclear receptor subfamily 1 group I member 2 (Homo sapiens) (UniProt O75469). The test can be described thus: Human pregnane X receptor (PXR) small molecule agonists, qHTS assay (AID 1346982). Further: nearly all actives have a fitted effect of over 35% in size. Further: potency means the concentration at half of the fitted maximal effect. An outline of the steps:
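Luciferase signal from ONE-Glo (30 min, room temperature) measured activation of hPXR-driven CYP3A4 reporter expression in PXR-Luc HepG2 cells treated with compounds for 24 hr at 37 C.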

Test [5] addresses Acetylcholinesterase (Homo sapiens) (UniProt P22303). The test can be described thus: Acetylcholinesterase (AChE) small molecule antagonists: colormetric cell-based qHTS assay (AID 1347395; calls by dose curve; further: nearly all actives have a fitted effect of over 30% in size). An outline of the steps:
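AChE inhibition read colorimetrically via DTNB–thiocholine in SH-SY5Y cells. Compound 30 min, substrate 90 min, both 37 C.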

Test [6] has the same target. As to the kind of experiment: Acetylcholinesterase (AChE) small molecule antagonists: enzyme-based qHTS assay (AID 1347397; calls by dose curve; further: nearly all actives have a fitted effect of over 55% in size). The note with it: Potency: AChE enzyme activity inhibition. An outline of the steps: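 Human recombinant acetylcholinesterase; substrate acetylthiocholine; thiocholine quantified with DTNB (colorimetric). Compound preincubation 30 min RT; reaction 10 min RT.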

Test [7] shares this target. As to the kind of experiment: Acetylcholinesterase (AChE) small molecule antagonists: fluorescence cell-based qHTS assay (AID 1347398; calls by dose curve; further: nearly all actives have a fitted effect of over 50% in size). The note with it: Potency: AChE activity. In a few lines:
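Thiocholine generated from acetylthiocholine by SH-SY5Y cell AChE is detected with Thiolite Green (Ex/Em 490/520 nm) after 40 min at room temperature, following 30 min compound pretreatment at 37 C.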

For test [8], the target named is Cytochrome P450 2C19 (Homo sapiens) (UniProt P33261). The test can be described thus: Cytochrome P450 Family 2 Subfamily C Member 19 (CYP2C19) small molecule antagonists: luciferase reporter qHTS assay (AID 1671197). Further: nearly all actives have a fitted effect of over 65% in size. Further: potency means the concentration at half of the fitted maximal effect. On activity change, negative = inhibition: series mostly up to about 120 µM. In a few lines:
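Compounds were tested on CYP2C19 activity via proluciferin conversion to luciferin. The 37C, 1 h reaction followed NADPH addition; detection reagent stopped it.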
A general note: In a reporter assay the amount or activity of a reporter protein is the signal.

Test [9] addresses Cytochrome P450 2C9 (Homo sapiens) (UniProt P11712). As to the kind of experiment: Cytochrome P450 Family 2 Subfamily C Member 9 (CYP2C9) small molecule antagonists: luciferase reporter qHTS assay (AID 1671198). Further: nearly all actives have a fitted effect of over 50% in size. Further: potency means the concentration at half of the fitted maximal effect. On activity change, negative = inhibition: series mostly up to about 120 µM. An outline of the steps: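 CYP2C9 activity was measured with a P450-Glo proluciferin substrate. Enzyme–substrate mix was held with compound for 10 min at room temperature, then NADPH regeneration solution was added for 1 h at 37C. Luciferin product was read as luminescence.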

Test [10] concerns the target Cytochrome P450 1A2 (Homo sapiens) (UniProt P05177). The test can be described thus: Cytochrome P450 Family 1 Subfamily A Member 2 (CYP1A2) small molecule antagonists: luciferase reporter qHTS assay (AID 1671199). Further: nearly all actives have a fitted effect of over 50% in size. Further: potency means the concentration at half of the fitted maximal effect. On activity change, negative = inhibition: series mostly up to about 120 µM. An outline of the steps:
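P450-Glo CYP1A2, 1536-well qHTS: enzyme/proluciferin substrate + cpd (DMSO), 10 min RT; NADPH regen, 1 h RT; detection reagent, 20 min; luminescence, RLU.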

The target of test [11] is Cytochrome P450 3A4 (Homo sapiens) (UniProt P08684). As to the kind of experiment: Cytochrome P450 Family 3 Subfamily A Member 4 (CYP3A4) small molecule antagonists: luciferase reporter qHTS assay (AID 1671201). Further: nearly all actives have a fitted effect of over 50% in size. Further: potency means the concentration at half of the fitted maximal effect. On activity change, negative = inhibition: series mostly up to about 120 µM. An outline of the steps: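 Proluciferin-to-luciferin conversion by CYP3A4, NADPH-regenerated, 1 h RT; luminescence read as RLU. Ketoconazole as control.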
Cytochrome P450 3A4 (Homo sapiens), sequence (P08684 whole entry, looked up): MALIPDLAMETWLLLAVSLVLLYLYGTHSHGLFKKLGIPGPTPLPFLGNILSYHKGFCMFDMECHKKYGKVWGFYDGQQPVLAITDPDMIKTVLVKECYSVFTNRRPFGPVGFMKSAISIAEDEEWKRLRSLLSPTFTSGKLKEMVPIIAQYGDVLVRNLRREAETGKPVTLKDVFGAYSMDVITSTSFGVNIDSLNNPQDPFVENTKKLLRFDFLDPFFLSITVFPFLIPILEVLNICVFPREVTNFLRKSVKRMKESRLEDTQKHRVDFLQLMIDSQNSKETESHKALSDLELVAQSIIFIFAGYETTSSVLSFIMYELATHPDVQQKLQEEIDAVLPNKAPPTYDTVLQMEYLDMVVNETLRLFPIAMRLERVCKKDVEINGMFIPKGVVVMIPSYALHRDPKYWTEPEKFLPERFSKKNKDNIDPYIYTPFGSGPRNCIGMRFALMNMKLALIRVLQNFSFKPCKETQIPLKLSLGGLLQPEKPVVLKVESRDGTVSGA
Test [12] addresses Acetylcholinesterase (Homo sapiens) (UniProt P22303). As to the kind of experiment: Acetylcholinesterase (AChE) small molecule antagonists: enzyme-based qHTS assay with human liver microsomes (AID 1347399; calls by dose curve; further: nearly all actives have a fitted effect of over 60% in size). To be noted: Potency: qHTS inhibition. In a few lines: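 Recombinant human AChE (50 mU/mL in the enzyme mix) and human liver microsomes (0.25 mg/mL final) were preincubated with compound and NADPH (0.25 mg/mL final) for 30 min at 37 C. Acetylthiocholine/DTNB was then added; thiocholine was read colorimetrically after 10 min at room temperature.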

Test [13] deals with Cytochrome P450 2D6 (Homo sapiens) (UniProt P10635). The test can be described thus: Cytochrome P450 Family 2 Subfamily D Member 6 (CYP2D6) small molecule antagonists: luciferase reporter qHTS assay (AID 1671196). Further: nearly all actives have a fitted effect of over 50% in size. Further: potency means the concentration at half of the fitted maximal effect. On activity change, negative = inhibition: series mostly up to about 120 µM. An outline of the steps: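 Read-out is luminescence from luciferin formed by CYP2D6 turnover of a proluciferin substrate, recorded as relative luminescence units. Reactions ran 1 h at room temperature after NADPH regeneration solution was added.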
Cytochrome P450 2D6 (Homo sapiens), sequence (P10635 whole entry, looked up): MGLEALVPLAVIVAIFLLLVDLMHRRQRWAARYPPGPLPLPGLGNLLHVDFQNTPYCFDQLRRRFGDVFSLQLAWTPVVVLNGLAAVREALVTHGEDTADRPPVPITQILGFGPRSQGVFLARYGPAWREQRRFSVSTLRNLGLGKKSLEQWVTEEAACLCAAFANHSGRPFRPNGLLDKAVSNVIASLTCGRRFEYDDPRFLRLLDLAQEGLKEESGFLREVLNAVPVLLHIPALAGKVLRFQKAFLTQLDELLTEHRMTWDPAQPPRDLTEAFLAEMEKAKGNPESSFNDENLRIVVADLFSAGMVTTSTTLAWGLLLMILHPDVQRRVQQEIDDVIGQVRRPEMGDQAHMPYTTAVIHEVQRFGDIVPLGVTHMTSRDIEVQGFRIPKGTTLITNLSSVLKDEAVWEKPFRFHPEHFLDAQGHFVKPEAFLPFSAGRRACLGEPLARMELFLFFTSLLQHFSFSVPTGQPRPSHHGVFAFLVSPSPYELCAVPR

Test [14] addresses Voltage-gated inwardly rectifying potassium channel KCNH2 (Homo sapiens) (UniProt Q12809). As to the kind of experiment: Human Ether-a-go-go-Related Gene (hERG) channel small molecule antagonists: fluorescence cell-based qHTS assay (AID 1671200). Further: nearly all actives have a fitted effect of over 50% in size. Further: potency means the concentration at half of the fitted maximal effect.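 On activity change, negative = inhibition: hERG-expressing U2OS cells given a thallium stimulus after FluxOR II dye loading; series mostly up to about 77 µM.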 An outline of the steps: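 Kinetic two-minute fluorescence traces, sampled at 1 s, were collected following thallium stimulus of U2OS cells (1000 per well) that had been cultured overnight at 37 C and loaded with FluxOR II.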

Test [15] concerns the target Nuclear receptor subfamily 1 group I member 2 (Rattus norvegicus) (UniProt Q9R1A7). The test can be described thus: Rat pregnane X receptor (rPXR) activation by small molecules, qHTS assay (AID 1346983). Further: nearly all actives have a fitted effect of over 20% in size. The note with it: rPXR luciferase reporter cells, One-Glo luminescence, 24 h; max activation: stronger effect = higher value. In a few lines: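 Cell-based rPXR luciferase reporter assay, 2,000 cells per well, rested 5hr at 37 C before compound addition in DMSO, then 24 hr at 37 C. One-Glo reagent was added and luminescence read after 30 min at room temperature.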
On the % scale 0 is the no-effect control and ±100 the full control effect.

Nuclear receptor subfamily 1 group I member 2 (Homo sapiens), sequence (O75469 whole entry, looked up): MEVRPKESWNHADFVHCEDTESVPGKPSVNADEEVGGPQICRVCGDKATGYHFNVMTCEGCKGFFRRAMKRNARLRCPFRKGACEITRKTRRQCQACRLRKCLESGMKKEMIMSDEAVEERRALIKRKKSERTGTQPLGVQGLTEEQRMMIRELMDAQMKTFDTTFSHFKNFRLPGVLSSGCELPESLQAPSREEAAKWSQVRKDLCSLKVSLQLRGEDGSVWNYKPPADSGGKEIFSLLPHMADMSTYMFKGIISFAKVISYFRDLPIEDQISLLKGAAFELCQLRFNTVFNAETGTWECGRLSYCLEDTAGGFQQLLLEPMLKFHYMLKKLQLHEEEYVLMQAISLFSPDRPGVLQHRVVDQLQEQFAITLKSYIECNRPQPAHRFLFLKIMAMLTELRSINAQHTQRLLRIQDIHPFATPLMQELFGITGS
Acetylcholinesterase (Homo sapiens), sequence (P22303 whole entry, looked up): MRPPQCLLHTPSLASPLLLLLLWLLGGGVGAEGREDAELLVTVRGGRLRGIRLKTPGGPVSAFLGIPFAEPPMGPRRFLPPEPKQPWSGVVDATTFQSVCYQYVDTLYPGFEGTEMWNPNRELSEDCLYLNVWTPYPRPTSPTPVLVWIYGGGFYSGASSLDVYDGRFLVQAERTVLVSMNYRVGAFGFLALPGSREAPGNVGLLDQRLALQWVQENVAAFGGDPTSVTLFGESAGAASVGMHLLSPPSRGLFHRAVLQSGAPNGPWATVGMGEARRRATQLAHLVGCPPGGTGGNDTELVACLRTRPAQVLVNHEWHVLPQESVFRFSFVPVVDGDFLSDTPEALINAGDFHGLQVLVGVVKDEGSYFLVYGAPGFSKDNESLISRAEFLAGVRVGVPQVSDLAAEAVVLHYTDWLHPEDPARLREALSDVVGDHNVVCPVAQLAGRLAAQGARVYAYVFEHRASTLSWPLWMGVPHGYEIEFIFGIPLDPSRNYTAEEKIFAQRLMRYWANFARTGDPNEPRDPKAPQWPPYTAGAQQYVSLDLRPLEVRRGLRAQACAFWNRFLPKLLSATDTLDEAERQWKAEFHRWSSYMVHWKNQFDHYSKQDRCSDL
Voltage-gated inwardly rectifying potassium channel KCNH2 (Homo sapiens), sequence (Q12809 whole entry, looked up): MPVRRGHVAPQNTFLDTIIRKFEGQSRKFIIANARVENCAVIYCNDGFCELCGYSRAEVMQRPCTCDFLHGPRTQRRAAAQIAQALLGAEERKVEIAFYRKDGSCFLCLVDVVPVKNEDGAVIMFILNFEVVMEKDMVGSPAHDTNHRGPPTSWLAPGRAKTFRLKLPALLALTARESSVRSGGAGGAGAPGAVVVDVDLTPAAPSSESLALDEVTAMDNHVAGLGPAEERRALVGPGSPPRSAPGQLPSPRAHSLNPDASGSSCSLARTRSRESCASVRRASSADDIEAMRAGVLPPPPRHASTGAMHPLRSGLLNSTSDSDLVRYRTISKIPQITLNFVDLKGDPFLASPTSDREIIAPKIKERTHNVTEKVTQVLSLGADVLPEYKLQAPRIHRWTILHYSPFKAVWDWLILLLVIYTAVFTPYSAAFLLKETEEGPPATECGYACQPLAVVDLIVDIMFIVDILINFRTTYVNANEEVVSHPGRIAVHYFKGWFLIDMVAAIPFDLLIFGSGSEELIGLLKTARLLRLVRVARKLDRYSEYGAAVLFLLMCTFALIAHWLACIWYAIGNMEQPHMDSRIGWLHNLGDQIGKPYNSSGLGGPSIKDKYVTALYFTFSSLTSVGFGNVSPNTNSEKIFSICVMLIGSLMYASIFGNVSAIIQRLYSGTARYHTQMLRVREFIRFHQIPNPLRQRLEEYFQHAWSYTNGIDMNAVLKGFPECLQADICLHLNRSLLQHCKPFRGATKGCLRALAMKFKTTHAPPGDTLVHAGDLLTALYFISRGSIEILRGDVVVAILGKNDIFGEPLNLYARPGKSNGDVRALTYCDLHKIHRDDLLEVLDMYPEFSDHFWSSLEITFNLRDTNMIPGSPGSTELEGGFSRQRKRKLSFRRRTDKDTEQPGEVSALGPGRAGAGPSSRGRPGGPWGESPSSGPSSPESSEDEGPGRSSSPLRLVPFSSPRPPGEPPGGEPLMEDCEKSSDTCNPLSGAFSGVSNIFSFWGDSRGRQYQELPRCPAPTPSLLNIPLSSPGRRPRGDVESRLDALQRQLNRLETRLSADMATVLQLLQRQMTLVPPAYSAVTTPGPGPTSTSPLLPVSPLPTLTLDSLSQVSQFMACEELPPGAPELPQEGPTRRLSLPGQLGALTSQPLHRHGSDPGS
Cytochrome P450 2C9 (Homo sapiens), sequence (P11712 whole entry, looked up): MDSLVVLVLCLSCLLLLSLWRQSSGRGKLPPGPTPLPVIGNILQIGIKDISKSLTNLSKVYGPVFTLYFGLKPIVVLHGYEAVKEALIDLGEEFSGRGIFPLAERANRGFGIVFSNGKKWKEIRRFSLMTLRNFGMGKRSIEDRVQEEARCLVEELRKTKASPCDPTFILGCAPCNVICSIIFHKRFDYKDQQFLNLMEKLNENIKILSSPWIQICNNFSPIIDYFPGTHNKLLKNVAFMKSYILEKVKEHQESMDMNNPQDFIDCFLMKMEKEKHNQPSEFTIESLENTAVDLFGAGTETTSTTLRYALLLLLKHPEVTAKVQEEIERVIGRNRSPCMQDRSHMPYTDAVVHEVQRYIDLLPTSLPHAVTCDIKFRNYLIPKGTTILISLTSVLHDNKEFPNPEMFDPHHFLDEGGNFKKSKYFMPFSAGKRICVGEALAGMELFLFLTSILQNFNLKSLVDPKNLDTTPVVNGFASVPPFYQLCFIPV
Cytochrome P450 1A2 (Homo sapiens), sequence (P05177 whole entry, looked up): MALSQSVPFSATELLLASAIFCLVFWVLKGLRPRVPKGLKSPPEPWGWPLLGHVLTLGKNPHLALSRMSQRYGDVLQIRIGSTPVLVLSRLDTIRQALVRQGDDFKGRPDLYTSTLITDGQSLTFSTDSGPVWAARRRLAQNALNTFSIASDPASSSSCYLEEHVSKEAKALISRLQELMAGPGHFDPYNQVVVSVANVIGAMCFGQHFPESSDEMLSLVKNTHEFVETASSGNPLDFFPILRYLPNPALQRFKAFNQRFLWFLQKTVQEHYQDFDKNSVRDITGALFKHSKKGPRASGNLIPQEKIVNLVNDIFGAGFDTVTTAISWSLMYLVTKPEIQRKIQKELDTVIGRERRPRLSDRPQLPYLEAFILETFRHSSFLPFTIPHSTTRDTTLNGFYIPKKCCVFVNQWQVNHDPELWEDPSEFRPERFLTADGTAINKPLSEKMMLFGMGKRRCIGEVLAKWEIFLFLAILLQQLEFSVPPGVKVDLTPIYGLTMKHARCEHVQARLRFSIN
Cytochrome P450 2C19 (Homo sapiens), sequence (P33261 whole entry, looked up): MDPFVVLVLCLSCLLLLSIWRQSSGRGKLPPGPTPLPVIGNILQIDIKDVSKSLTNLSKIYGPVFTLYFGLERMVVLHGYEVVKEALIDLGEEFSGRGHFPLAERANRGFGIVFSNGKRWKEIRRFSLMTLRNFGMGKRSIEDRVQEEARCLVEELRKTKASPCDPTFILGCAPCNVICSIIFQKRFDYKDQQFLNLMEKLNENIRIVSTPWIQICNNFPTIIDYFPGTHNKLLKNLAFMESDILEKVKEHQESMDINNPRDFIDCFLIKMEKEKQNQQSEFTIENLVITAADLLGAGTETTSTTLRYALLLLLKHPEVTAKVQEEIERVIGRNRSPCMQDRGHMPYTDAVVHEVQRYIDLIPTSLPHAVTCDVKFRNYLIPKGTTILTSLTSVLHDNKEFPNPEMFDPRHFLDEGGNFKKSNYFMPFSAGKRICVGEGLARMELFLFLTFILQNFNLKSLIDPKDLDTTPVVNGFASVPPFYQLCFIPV

Take `CC(=[OH+])/C=C(/C)[O-].CC(=[OH+])/C=C(\C)[O-].CC(=[OH+])/C=C(\C)[O-].[Fe]`: the Potency entry in [1], in test [2], in test [3], in test [4], in test [5] and in test [6] was “inactive” in each case. For the same molecule, the Potency entry in [7], in [8], in test [9], in test [10] and in test [11] was “inactive” each time.

As for `Cn1cc(C2=C(c3cn(C4CCN(Cc5ccccn5)CC4)c4ccccc34)C(=O)NC2=O)c2ccccc21`, the Potency in test [1] is 10.6 µM (active); in [3] it was 10.6 µM (active); in test [9] it was 3.09 µM (active). The Potency entry in test [2], in test [4], in [5], in test [6], in [7] and in [12] was “inactive” in each case. For the same molecule, the Potency result in test [13], in test [10] and in test [11] was “inactive” in each case.

Consider `ClCCN1CCOCC1`, for which the Potency entry in test [1], in test [2], in [3], in test [4], in test [5] and in test [6] was “inactive” throughout. Also, the Potency result in test [7], in [12], in test [8], in test [9], in [10] and in [11] was “inactive” each time.

Turning to `CN(C)c1ccc(N=Nc2ccccc2)cc1`, the Potency is 30.7 µM (active) in test [1]; 48.6 µM (active) in test [3]; 7.7 µM (active) in test [4]; 40 µM (active) in test [13]; 20 µM (active) in test [8]; 15.9 µM (active) in test [9]. For the same molecule, the Potency in [10] is 3.56 µM (active). Moreover, the Potency result in [2], in [5], in [6], in test [12], in test [14] and in test [11] was “inactive” throughout.

On to `C[C@]12CC[C@H]3[C@@H](CCC4=CC(=O)CC[C@@]43C)[C@@H]1CC[C@@H]2O`, for which the Potency result in [1], in test [2], in [3], in test [5], in test [6] and in [7] was “inactive” each time. For the same molecule, the Potency result in [12], in test [13], in test [8] and in test [11] was “inactive” each time. In addition, the Potency in test [4] was 27.1 µM (active).

Consider `COC12CC[C@@]3(C[C@@H]1C(C)(O)C(C)(C)C)[C@H]1Cc4ccc(O)c5c4[C@@]3(CCN1CC1CC1)[C@H]2O5` (some centres not stated), for which the Potency in test [1] was 43 µM (active); in [2], 48.2 µM (active); in test [3], 68.1 µM (active); in test [4], 3.04 µM (active); in test [13] it was 2.23 µM (active). The Potency result in test [5], in test [6], in test [7], in test [12] and in test [10] was “inactive” each time.

Turning to `Cl/C=C\CCl`, the Potency entry in test [1], in test [2], in test [3], in test [4], in [5] and in [6] was “inactive” each time. Moreover, the Potency result in [7], in test [13], in test [8], in test [9], in [14] and in test [11] was “inactive” each time.

With `CCCN(CCC)CCc1c[nH]c2ccccc12`, the Potency entry in test [1], in [2], in test [3], in test [4], in [5] and in [6] was “inactive” in each case. Also, the Potency entry in test [7], in test [12], in test [9] and in [11] was “inactive” throughout. The Potency in test [13] was 0.351 µM (active); in test [10], 27.9 µM (active).

Consider `[Cl][Sn]([c]1ccccc1)([c]1ccccc1)[c]1ccccc1`, for which the Potency in [1] is 0.326 µM (active); in [2] it was 0.326 µM (active); in test [3] it was 5.8 µM (active); in test [13], 0.952 µM (active); in [8], 6.74 µM (active); in test [9] it was 3.79 µM (active). Besides, the Potency in test [14] was 2.08 µM (active); in test [11], 7.56 µM (active). Further, in test [5], the activity, negative = inhibition was 1.75% [at 23.6 µM]. The activity change, negative = inhibition in test [6] was 0% [at 23.6 µM]; in test [7], 12.9% [at 23.8 µM]; in test [10], -2.03% [at 23.6 µM].

Regarding `O=c1oc2ccccc2c(O)c1Cc1c(O)c2ccccc2oc1=O`, the Potency entry in test [1], in test [2], in [3], in test [5], in test [6] and in [7] was “inactive” each time. Further, the Potency result in [12], in test [13], in [8], in test [14] and in test [11] was “inactive” each time. Further, the max activation in test [15] was -3.67%. Moreover, in [10], the Potency was 24.5 µM (active).

In the case of `CN(C)C(=S)[S-].CN(C)C(=S)[S-].[Cu+2]`, the Potency in test [1] is 1.67 µM (active); in test [3], 7.45 µM (active). Further, in test [2], the caspase-3/7 activation was -5.91% [at 19 µM]. For the same molecule, the activity change, negative = inhibition in test [14] was -11.4% [at 15.8 µM].

Turning to `CC(C)(C)C(O)/C(=C\c1ccc(Cl)cc1Cl)n1cncn1` (configuration not stated), the Potency in [1] was 37.1 µM (active); in test [3], 83 µM (active); in test [4], 41.6 µM (active); in test [13], 34.2 µM (active); in [8], 0.0342 µM (active); in test [9], 4.83 µM (active). Besides, the Potency is 38.4 µM (active) in test [10] and 0.272 µM (active) in [11]. The Potency result in test [2], in test [6] and in test [12] was “inactive” each time.

As for `Clc1ccc(COC(Cn2ccnc2)c2ccc(Cl)cc2Cl)cc1` (configuration not stated), the Potency in [1] is 22.7 µM (active) and 27.2 µM (active) and 23.7 µM (active); in test [3], 50.8 µM (active) and 54.3 µM (active); in test [4], 6.4 µM (active) and 7.66 µM (active) and 7.5 µM (active); in test [13], 663 nM (active) and 224 nM (active) and 490 nM (active); in [8], 166 nM (active) and 89 nM (active) and 246 nM (active); in test [10], 1.87 µM (active) and 1.78 µM (active) and 911 nM (active). In addition, the Potency result in [2], in [5] and in test [12] was “inactive” throughout.
